Compound activity deposited in PubChem BioAssay by ICCB-Longwood Screening Facility, Harvard Medical School.
Mtb MenB inh – Mtb MenB enzyme inhibition; inhibition, % (concentration not given with the values); actives 0.43% (n = 100,000); MenB enzyme assay, absorbance read-out; AID 540299; P9WNP5; in the data active = inhibition above about 21%, passing the limit was not always enough
PV pol inh – poliovirus RNA polymerase inhibition; % elongation, % (compound at 16.7 µg/mL); poliovirus polymerase elongation, fluorescence polarization; active compounds read low; AID 588519; actives 0.66% (n = 150,000); in the data active = % elongation below about 90%
MbtI inh – MbtI salicylate synthase inhibition; P9WFX0; purified MbtI enzyme, fluorescence intensity read-out; actives 0.89% (n = 100,000); inhibition, % (test concentration not listed); in the data active = inhibition mostly above about 56%, no sharp cut-off; inactive = mostly below about 77%
Target sequence (P9WFX0 whole entry, looked up): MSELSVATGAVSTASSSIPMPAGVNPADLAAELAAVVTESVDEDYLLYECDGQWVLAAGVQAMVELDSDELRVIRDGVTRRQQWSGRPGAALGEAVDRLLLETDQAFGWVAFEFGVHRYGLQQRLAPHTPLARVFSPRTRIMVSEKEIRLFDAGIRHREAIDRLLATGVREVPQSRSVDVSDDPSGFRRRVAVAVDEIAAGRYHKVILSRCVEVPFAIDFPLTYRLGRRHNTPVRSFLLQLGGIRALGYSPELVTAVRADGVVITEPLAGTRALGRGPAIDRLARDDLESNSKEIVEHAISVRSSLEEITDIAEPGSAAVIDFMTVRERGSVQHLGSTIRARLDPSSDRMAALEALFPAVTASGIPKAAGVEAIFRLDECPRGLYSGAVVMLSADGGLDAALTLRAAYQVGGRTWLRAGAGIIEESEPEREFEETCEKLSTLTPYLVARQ
AID504770 – E. coli YBA685 growth inhibition, screen for V. cholerae RctB inhibitors; E. coli YBA685 rctB-dependent plasmid, OD600 growth, 3 h; active compounds read low; z-score (test concentration not listed); actives 0.27% (n = 130,000); in the data active = z-score below about -2, passing the limit was not always enough
Active calls of the source: *; ! = repeats disagree. This is a sample that favours compounds with a hit; in the whole collection about 1.5% have one here.

For CC(C)Oc1ccc(CNC(=O)c2cnc3sc(N4CCCC4)nn3c2=O)cc1 the results were PV pol inh 15*.
Screening COc1cccc(CN(C)C(=O)c2ccc3c(c2)NC(=O)CS3)c1 returned Mtb MenB inh -9, PV pol inh 99, MbtI inh 2 and AID504770 -0.95.
CCn1c(N)c(C(=O)NC)sc1=S was read as Mtb MenB inh -21, PV pol inh 97, MbtI inh 87* and AID504770 -0.45.
O=C1NC(=O)C(=C2CCCCC2)S1 was read as Mtb MenB inh -36, PV pol inh 105, MbtI inh 86* and AID504770 0.15.
For Cc1cc2c(cc1N)OCCO2 the results were Mtb MenB inh -67, PV pol inh 108, MbtI inh 3 and AID504770 1.6.
Cc1nnc2c(Nc3ccccc3I)nc3nonc3n12 was read as Mtb MenB inh -21, PV pol inh 107, MbtI inh -16 and AID504770 -2.8*.
COC(=O)c1ccc2nc(NC(=O)CN3C(=O)CCC3=O)sc2c1 was read as Mtb MenB inh -5, PV pol inh 75* and AID504770 -0.25.
`CSC(SC)=C(C#N)S(C)(=O)=O` gave Mtb MenB inh 18, PV pol inh 101, MbtI inh 68* and AID504770 -1.1.
For CC1CCc2cc(F)cc3c(=O)c(C(=O)O)cn1c23 (stereo not given) the results were Mtb MenB inh -5, PV pol inh 100, MbtI inh -1 and AID504770 -3.4*.
`O=C1c2ccccc2C(=O)c2c1oc1c3c(ccc21)OCN(C1CCS(=O)(=O)C1)C3` (stereo not given) gave Mtb MenB inh -8, PV pol inh 87*, MbtI inh -5 and AID504770 -1.4.
Screening Cc1nn(-c2ccccc2)c2c1CC1(C(=O)NC(=O)c3ccccc31)C1CCCN21 (stereo not given) returned Mtb MenB inh 11, PV pol inh 83*, MbtI inh 35 and AID504770 1.6.
COc1ccc(/C=C2\SC(=O)N(c3c(C)n(C)n(-c4ccccc4)c3=O)C2=O)cc1OC was read as Mtb MenB inh -32, PV pol inh 81*, MbtI inh 87* and AID504770 0.1.
Screening S=C(SCc1ncon1)N1CCOCC1 returned Mtb MenB inh -5, PV pol inh 96, MbtI inh 92* and AID504770 -0.75.
`O=C(O)C1Nc2c(I)cccc2C2C=CCC12` (stereo not given) gave Mtb MenB inh -17, PV pol inh 93, MbtI inh 103* and AID504770 -0.7.
For CC1=Nc2cc(C(=O)NCCc3ccccc3)ccc2Sc2ccccc21 the results were Mtb MenB inh -4, PV pol inh 105, MbtI inh 0 and AID504770 0.95.
`COc1cc(/C=N/N=C(N)N)ccc1OC(=O)c1ccc(C)cc1` gave Mtb MenB inh 0, PV pol inh 102, MbtI inh 11 and AID504770 -9.6*.
For O=C(CSc1ccc2ccccc2c1)NCCc1ccc(O)c(O)c1 the results were PV pol inh 100, MbtI inh 93* and AID504770 -0.3.
For CS(=O)(=O)Nc1ccc(Br)cc1 the results were Mtb MenB inh -1, PV pol inh 105 and AID504770 -0.95.
For CCn1c(C(C)Oc2ccc(Cl)cc2)n[nH]c1=S (stereo not given) the results were Mtb MenB inh -16, PV pol inh 103, MbtI inh 89* and AID504770 1.7.
Screening COc1ccc(NC(=O)C(Cc2ccccc2)n2cccc2)cc1 (stereo not given) returned Mtb MenB inh -12, PV pol inh 102, MbtI inh 4 and AID504770 0.2.
For COc1ccc(-n2nc(C(=O)N3CCN(c4ccccc4OC)CC3)c3c4ccccc4n(C)c3c2=O)cc1Cl the results were PV pol inh 109.
Screening COc1cc(CNCCSc2nnnn2C)ccc1OCc1ccc(F)cc1 returned PV pol inh 100.
Cc1cc(C)n(C(=O)c2cccs2)n1 was read as Mtb MenB inh 5, PV pol inh 103, MbtI inh 1 and AID504770 0.4.
Screening O=C(O)C1CC1c1ccccc1 (stereo not given) returned Mtb MenB inh -34, PV pol inh 99, MbtI inh -10 and AID504770 -0.35.
Screening N/C(=N\O)c1ccncc1 returned Mtb MenB inh -17, PV pol inh 102, MbtI inh -8 and AID504770 1.7.
Screening O=C1CNC(=O)c2c(nc3n2CCC3)N1 returned Mtb MenB inh 34*, PV pol inh 101, MbtI inh 15 and AID504770 1.1.
`CN(C)c1nc(C2CC2)nc2c1nnn2Cc1ccccc1Cl` gave Mtb MenB inh 38*, PV pol inh 104, MbtI inh 7 and AID504770 1.9.
CCn1c(=S)sc2nc(C)sc21 was read as Mtb MenB inh 9, PV pol inh 101, MbtI inh 101* and AID504770 -0.4.
For CCC(=O)Nc1ccc(C(=O)COc2cccc(-n3cnnn3)c2)cc1 the results were Mtb MenB inh -18, PV pol inh 108, MbtI inh -3 and AID504770 0.8.
`O=C1c2cccc3cccc(c23)C(=O)N1c1ccc2c(c1)OCO2` gave AID504770 1.7.
For Cc1nc2ccccc2c(=O)[nH]1 the results were Mtb MenB inh 14, PV pol inh 96, MbtI inh -1 and AID504770 -0.7.
Screening Cc1cc(C)c(NC(=O)C(C)n2nnc3sc4c(c3c2=O)CCCC4)c(C)c1 (stereo not given) returned PV pol inh 98.
O=C(Sc1nc2ccccc2o1)c1ccccc1 was read as Mtb MenB inh -50, PV pol inh 100, MbtI inh 95* and AID504770 -1.4.
`CCN(CC)C(=O)c1ccc(OC(C)=O)cc1` gave Mtb MenB inh -9, PV pol inh 108 and AID504770 -0.15.
Screening COc1ccc(C(=O)CSC2=NCCc3ccccc32)cc1 returned Mtb MenB inh 6, PV pol inh 77*, MbtI inh 67* and AID504770 -0.55.
Screening CC(C)Cn1cc(NC(=O)NCc2ccccn2)c2ccccc2c1=O returned Mtb MenB inh -20, PV pol inh 100, MbtI inh 96 and AID504770 -0.1.
For NC(=O)N/N=C/c1cn(-c2ccccc2)nc1-c1ccccc1 the results were Mtb MenB inh 7, PV pol inh 100, MbtI inh -6 and AID504770 0.2.
`CCOc1ccc2[nH]c(=O)c(CN(CCO)C(=O)Nc3ccc(OC)cc3)cc2c1` gave Mtb MenB inh -35, PV pol inh 100, MbtI inh -3 and AID504770 -0.45.
For CCN(CC)Cc1cc(C(C)C)c(O)c(C(C)C)c1 the results were AID504770 0.05.
O=C(Oc1nsnc1N1CCOCC1)N1CCCCC1 was read as Mtb MenB inh 8, PV pol inh 101, MbtI inh 7 and AID504770 0.75.
